# This is a sample that favours compounds with a hit; in the whole collection about 19% have one here.
# MCF10A rerep: A quantitative high throughput screen for small molecules that induce DNA re-replication in MCF 10a normal breast cells. MCF 10A DNA re-replication, Hoechst nuclear intensity, 48 h. Potency, µM (top dose mostly 46.1 µM), for the others: at the top dose activity, positive = re-replication, actives largely listed as activators. 350,000 tested, 2.9% active. AID 624296, 2012; further: potency means the concentration at half of the fitted maximal effect; % of control where 0% means no effect; nearly all actives have a fitted effect of over 50% in size
# DT40 TDP1 no CPT: qHTS for Inhibitors of human tyrosyl-DNA phosphodiesterase 1 (TDP1): qHTS in cells in absence of CPT | DT40 Tdp1-/- hTDP1 cells, no CPT, ATP luminescence, 48 h | Potency, µM (top dose mostly 46.2 µM), for inactives: top-dose activity change, negative = growth inhibition, usual class: inhibitors | 420,000 tested, 15% active | AID 686978, 2013; further: potency means the concentration at half of the fitted maximal effect; on the % scale 0 is the no-effect control and ±100 the full control effect; nearly all actives have a fitted effect of over 55% in size
#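 Growth kinetics read by CellTiter-Glo luminescence after ≥48 hr at 37 °C. Cells: DT40 Tdp1-/- stably carrying human TDP1, 400 per well, compound exposure in the absence of CPT (DMSO vehicle).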
# DT40 TDP1 CPT: qHTS for Inhibitors of human tyrosyl-DNA phosphodiesterase 1 (TDP1): qHTS in cells in presence of CPT. AID 686979, 2013. Potency, µM (top dose mostly 46.2 µM), without a hit: top-dose activity change, negative = growth inhibition, hits mostly inhibitors. 420,000 tested, 12% active. chicken DT40 Tdp1-/-;hTDP1 cells + 20 nM CPT, ATP luminescence, 48 h; further: potency means the concentration at half of the fitted maximal effect; on the % scale 0 is the no-effect control and ±100 the full control effect; nearly all actives have a fitted effect of over 55% in size
#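 Cell growth measured by CellTiter-Glo luminescence after a minimum 48 h, 37 C compound exposure with 20 nM CPT in Tdp1-knockout DT40 cells stably expressing hTDP1, seeded 400/well; qHTS titration format.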
# BCR signal inh: qHTS Assay to Find Inhibitors of Chronic Active B-Cell Receptor Signaling; ABC-DLBCL IkBa-CBG/CBR reporter, luminescence ratio, 4 h; Potency, µM (top dose mostly 46.1 µM), without a hit: at the highest dose activity change, negative = inhibition, usual class: inhibitors; 340,000 tested, 0.05% active; AID 493014, 2011; active means well fitted inhibition curve with a large enough effect in the signal ratio, with a control signal flat, not every such curve was filed as active; inconclusive means small, poorly fitted or top-dose-only effect, or effect the other way, or a change in a side signal; the % refers to the signal ratio;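 further: potency means the concentration at half of the fitted maximal effect; plate controls were basal doxycycline-induced cells for no effect and cells given 10 µM MG132 for full effect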
#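 Compounds up to 46 uM were incubated four hours with TMD8 cells whose green CBG68 luciferase is fused to IkappaBalpha; red CBR luminescence normalised the signal, and concentration-effect curves were fitted to fusion, red and ratio data.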
# SW480 rereplic: A quantitative high throughput screen for small molecules that induce DNA re-replication in SW480 colon adenocarcinoma cells; SW480 DNA re-replication, Hoechst DNA content imaging, 48 h; 340,000 tested, 1.8% active; Potency, µM (highest dose often 46.1 µM), for the others: at the highest dose re-replication activation, usual class: activators; further: potency means the concentration at half of the fitted maximal effect; % of control where 0% means no effect; nearly all actives have a fitted effect of over 55% in size
#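 Compounds, transferred as 23 nL by pin tool, were incubated with cells for 48 hr; DNA content per nucleus was then quantified by Hoechst staining and fluorescence plate imaging.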
# IL-1B inflam inh: qHTS for Inhibitors of Inflammasome Signaling: IL-1-beta AlphaLISA Primary Screen | THP-1 LPS/ATP IL-1B secretion, AlphaLISA, 16 h; hits give low values | 360,000 tested, 4.7% active | activity change, % at 57.5 µM; in the data active means activity change below about -50%; inconclusive means mostly about -30% to -49%; further: on the % scale 0 is the no-effect control and ±100 the full control effect
#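 Secreted IL-1B measured by AlphaLISA bead assay after 16 h compound exposure of THP-1 cells; compounds (final up to 57.5 uM) added 1 h before LPS (250 ng/mL) and ATP (1.25 mM) stimulation; lower signal means less secretion.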
# * marks the source's active call; other numbers are inactive results; u = inconclusive; x = not tested or not shown; [ ] = another dose, or the depositor's remark. Unless noted, the call rests on the fitted dose curve; in most records, active means well fitted curve in the direction sought with a large enough effect; inconclusive means small, poorly fitted or top-dose-only effect, or another doubt; inactive means no such curve, though single readings can be large; an effect the other way counts as inactive or inconclusive.
SMILES,MCF10A rerep,DT40 TDP1 no CPT,DT40 TDP1 CPT,BCR signal inh,SW480 rereplic,IL-1B inflam inh
O=C(COC(=O)c1cc(Br)c(Br)s1)NCCC1=CCCCC1,10%,21µM*,23µM*,-10%,-3%,0
O=C(/C=C/c1cccc([N+](=O)[O-])c1)Nc1cc(C(=O)O)cc(C(=O)O)c1,0%[9.22 µM],u,u,-9%,u,8
O=C(Nc1ccc(Br)cc1)C1CCCN1S(=O)(=O)c1ccc(F)cc1 (centres undefined),x,15µM*,u,x,x,x
CC(C)(C)c1nc2ccccc2c2nnc(SCC(=O)NCc3ccco3)n12,-9%,u,u,1%,1%,0
O=C1c2cccc3cc([N+](=O)[O-])cc(c23)C(=O)N1/N=C/c1ccc(O)cc1O,18%,16µM*,u,u,13µM*,-96*
CC(C)(C)c1ccc(S(=O)(=O)NC(=O)C2(C)CCN2C(=O)C2(c3ccccc3)CC2)cc1 (centres undefined),x,-7%,-9%,x,x,0
COCCn1c(=O)cnc2cnc(OC)nc21,x,0%,-10%,x,x,x
CCOC(=O)Cc1cc(-c2ccc(OC)cc2)nc2ccc3ccccc3c12,u,u,18µM*,-4%,-1%,3
COc1cc2c(cc1OC)CN(C(=O)c1cc3ccccc3oc1=O)CC2,u,12µM*,10µM*,2%,u,12
CC(C)n1c(O)c(N=NC(=O)C2COc3ccccc3O2)c2ccccc21 (centres undefined),13µM*,u,u,u,u,-89*
O=C(O)CCC(=O)N1N=C(c2cccs2)CC1c1ccc(Br)cc1 (centres undefined),-6%,-10%,-9%,7%,9%,7
Cc1cnc(C(=O)OCC(=O)NCc2ccc(Cl)cc2)cn1,-1%,1%,-3%,-1%,-19%,8
Cc1cc2c(cc1C)NC(c1c(C)n(C)n(-c3ccccc3)c1=O)C1=C(CC(C)(C)CC1=O)N2 (centres undefined),11µM*,u,16µM*,u,-3%,u
NC(=S)NC(c1ccccc1)c1ccncc1 (centres undefined),-4%,9%,-1%,x,-47%,16
Cc1cc(C)c(C)c(S(=O)(=O)N(C)CCc2ccccn2)c1C,8%,23µM*,u,0%,-2%,27
C=CCN(Cc1ccc(OC)c(OC)c1)C(=O)c1cc2cc(F)ccc2[nH]1,2%,u,13µM*,-16%,-2%,5
Cc1nc2scc(C)n2c(=O)c1S(=O)(=O)NCC1CCN(Cc2ccc(F)cc2)CC1,11%,14%,2%,7%,0%,41
Cc1cc(C)nc(NC(=O)c2c(-c3c(Cl)cccc3Cl)noc2C)n1,16%,u,-22%,-2%,1%,14
CCN(CC(=O)NC1CCS(=O)(=O)C1)Cc1nc2c(Br)cc(Br)cc2c(=O)[nH]1 (centres undefined),1%,-1%,20%,-8%,3%,0
Cc1cccc(NC(=O)c2cc(S(=O)(=O)N3CCCC3)cn2C)c1,7%,-24%,-20%,3%,5%,0
CCOc1ccc(OCC)c(NC(=O)C2CCN(S(=O)(=O)c3c(C)noc3/C=C/c3ccccc3F)CC2)c1,x,-7%,-4%,x,x,x
S=c1nc(-c2ccccc2)[nH]c2ccc(Br)cc12,0%,u,2%,u,-16%,18
CCC1CN(C(=O)N2CCC(C(=O)NCCN(CC)CC)CC2)c2ccccc2O1 (centres undefined),x,4%,7%,x,x,x
